# Screens as filed in PubChem BioAssay.
# Coupling enz – inhibits coupling enzyme system, counter-screen for aldolase hits; coupling enzyme system counterscreen, AmpLite Red fluorescence; activity change, negative = inhibition, % at 58.2 µM, hits read low; 290,000 tested, 0.67% active; AID 2472; in the data active means activity change below about -30%
#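 Final compound at 57.5 uM, incubated 10 min at RT with coupling enzyme reagent (glyceraldehyde-3-phosphate), then 20 min with substrate and AmpLite Red detection. Fluorescence read at 525/598 nm; tests interference with the coupling assay, not aldolase inhibition.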
# GALK inh – galactokinase (human) inhibition. P51570. Purified GALK, Kinase-Glo residual ATP luminescence. Potency, µM (series often up to 57.5 µM), inactives show at the highest dose activity change, negative = inhibition, actives largely listed as inhibitors. 270,000 tested, 0.007% active. AID 1868; further: potency means the concentration at half of the fitted maximal effect
#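 Galactose (100 uM) and ATP (35 uM) were turned over by 5 nM GALK for 1 h at RT. Kinase-Glo Plus then converted the remaining ATP into a luminescent signal.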
# TrxR1 inh – rat TrxR1 inhibition | recombinant rTrxR1, NADPH fluorescence consumption, selenite substrate | Potency, µM (top dose mostly 114 µM), for the others: top-dose activity change, negative = inhibition, hits mostly inhibitors | 390,000 tested, 1% active | AID 588453; further: potency means the concentration at half of the fitted maximal effect; nearly all actives have a fitted effect of over 65% in size
#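 Rat TrxR1 (90 nM in the dispensed reagent) was pre-reduced with 400 uM NADPH for 5 min at room temperature, then incubated with compound for 15 min. After 400 uM selenite was added, NADPH fluorescence (Ex 340/Em 450 nm) was followed for 8 min.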
# RORg inh – blocks mouse ROR gamma transcriptional activity; Potency, µM (highest dose often 53.6 µM), for the others: at the top dose activity change, negative = inhibition, usual class: inhibitors; 310,000 tested, 5.4% active; Drosophila S2 Gal4-RORgamma UAS-luciferase reporter, 20 h; AID 2551; P51450; further: potency means the concentration at half of the fitted maximal effect; nearly all actives have a fitted effect of over 60% in size
# Target sequence (P51450 whole entry, looked up, the tested form may be a part): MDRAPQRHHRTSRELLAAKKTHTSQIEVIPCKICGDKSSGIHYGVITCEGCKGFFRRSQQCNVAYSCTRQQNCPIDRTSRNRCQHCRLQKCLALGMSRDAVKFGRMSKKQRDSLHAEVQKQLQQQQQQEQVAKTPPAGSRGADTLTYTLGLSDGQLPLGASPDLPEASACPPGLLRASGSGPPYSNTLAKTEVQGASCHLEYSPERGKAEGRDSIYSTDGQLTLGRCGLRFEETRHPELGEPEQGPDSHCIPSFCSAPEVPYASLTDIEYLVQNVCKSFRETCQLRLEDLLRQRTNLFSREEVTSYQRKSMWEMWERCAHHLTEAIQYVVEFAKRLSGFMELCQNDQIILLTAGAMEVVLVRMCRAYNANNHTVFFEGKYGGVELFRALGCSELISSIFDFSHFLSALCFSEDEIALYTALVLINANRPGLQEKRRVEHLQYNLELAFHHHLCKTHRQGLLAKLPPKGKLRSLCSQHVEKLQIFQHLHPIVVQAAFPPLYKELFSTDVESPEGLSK
#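 In this cell-based reporter format, copper sulfate (700 uM final) drives Gal4–ROR gamma fusion expression from a metallothionein promoter in Drosophila Schneider cells; compounds preincubated 1 hr, reporter read after 20 hr at ambient temperature.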
# Gal4-VP16 FLuc – Gal4-VP16 reporter inhibition counter-screen. Drosophila S2 Gal4-VP16 UAS-luciferase, luminescence, 20 h. Potency, µM (titrated, usually from 53.6 µM), inactives show at the top dose activity, negative = inhibition, actives largely listed as inhibitors. 310,000 tested, 3.5% active. AID 2546;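 further: Gal4-VP16 expression switched on by copper sulfate through the metallothionein promoter; potency means the concentration at half of the fitted maximal effect; nearly all actives have a fitted effect of over 50% in size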
# TrxR1 substrate – substrates of rat thioredoxin reductase 1 | 390,000 tested, 0.01% active | purified TrxR1 substrate turnover, NADPH consumption readout | Potency, µM (series often up to 114 µM), inactives show at the top dose activity change, negative = substrate turnover | O89049; further: potency means the concentration at half of the fitted maximal effect; nearly all actives have a fitted effect of over 50% in size
#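 Rat TrxR1, dispensed at 90 nM, was prereduced with 400 uM NADPH (final) for 5 min at ~22 deg C, then incubated with compound 15 min before 400 uM selenite. A first-read NADPH fluorescence drop versus no-compound background flagged substrates.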
# The depositor's hits bear a star; ? = inconclusive; / = not tested or not shown; ! = not active in a repeat; [ ] = remark or other dose. The list is not random: actives were taken first. Their share in the collection is about 5.9%. Unless noted, the call rests on the fitted dose curve; in most records, active means well fitted curve in the direction sought with a large enough effect; inconclusive means small, poorly fitted or top-dose-only effect, or another doubt; inactive means no such curve, though single readings can be large; an effect the other way counts as inactive or inconclusive. On the % scale 0 is the no-effect control and ±100 the full control effect.
SMILES,Coupling enz,GALK inh,TrxR1 inh,RORg inh,Gal4-VP16 FLuc,TrxR1 substrate
CC(C)NC1=C(Cl)C(=O)c2ccccc2C1=O,-42.4*,2.2%,?,?,?,0.0%[57.1 µM]
CCCN(CC(=O)Nc1ccccc1C)C(=O)c1cccc(S(=O)(=O)N2CCc3ccccc3C2)c1,/,-2.5%,14.3%,39.7%,-3.2%,-7.1%
Cc1cc(C)c(S(=O)(=O)N(CC(=O)O)CC(=O)O)c(C)c1,13.9,0.4%,11.3%,-9.0%,-0.9%,2.7%
O=C(O)C1CCc2sc3[nH]c(=S)n(-c4ccccc4)c(=O)c3c21 (stereo not drawn),0.8,6.9%,-6.9%[57.1 µM],-9.2%,-5.4%,3.6%[57.1 µM]
O=C(NCc1ccccc1)c1ccc2nc(-c3ccco3)c(-c3ccco3)nc2c1,-19.2,-0.5%,?,1.9%,7.9%,-5.4%
Cc1cc(Cl)ccc1NC(=S)NCc1ccc(S(N)(=O)=O)cc1,0.5,1.2%,-24.0%,3.6%,4.4%,1.3%
Cc1ccc2c(c1)c(C)c(C)n2CC(O)Cn1nc(C)c(Br)c1C (stereo not drawn),4.8,-0.7%,-2.1%,6.2%,-25.4%,-6.8%
CN1/C(=C\C(=O)c2ccco2)C(C)(C)c2ccccc21,-7.2,2.0%,10µM*,?,10µM*,2.4%[57.1 µM]
O=C(CSc1nc2ccccc2s1)N/N=C/c1ccco1,-10.6,0.7%,-24.3%,-34.8%,23.7%,-10.3%
COc1cccc(CNC(=O)c2cc3c(s2)-c2ccccc2OC3)c1,/,/,30.5%,/,/,276.4%
CCOC(=O)C(=O)N(Nc1ccccc1C)c1ccccc1C,-1.9,0.6%,12.7%,2.82µM*,?,-1.4%
O=C(NCCCN1CCOCC1)c1cc(-c2cccs2)on1,1.1,-0.5%,15.8µM*,1.6%,-10.4%,-4.3%[57.1 µM]
CC(C)(C)n1ncc2c(=O)n(CC(=O)c3ccccc3)cnc21,-0.7,2.7%,4.1%[57.1 µM],?,?,-4.2%
O=C(NCCO)Nc1ccc2nc(-c3ccco3)c(-c3ccco3)nc2c1,-36.0*,1.9%,/,3.9%,?,/
COc1ccc(CN(N=O)C2CC(=O)N(c3ccc(OC)cc3)C2=O)cc1 (stereo not drawn),5.9,0.6%,8.8%[57.1 µM],?,14.1µM*,9.9%[57.1 µM]
CNC(=S)NNC(=O)c1c(C)nc2cc(C)ccn12,0.7,-3.3%,-7.6%,-23.7%,-12.2%,-3.5%
CC(C)(C)C(=O)Nc1ccc(C(=O)Nc2cccc(Oc3ccc(C(=O)O)c(C(=O)O)c3)c2)cc1,9.7,-1.0%,21.2%,?,11.2µM*,6.6%
O=[N+]([O-])c1ccc(OCCOCCOc2ccc([N+](=O)[O-])cc2)cc1,3.7,0.8%,7.8%,23.5%,-4.7%,?
CCCn1nnnc1NC(=O)COc1ccc(CC)cc1,7.0,-0.3%,8.2%,10µM*,11.2µM*,-8.1%
CCOC(=O)c1nn(C23CC4CC(CC(C4)C2)C3)c2c1C(=O)N(c1ccc(C)cc1)C2=O,1.2,-0.6%,5.5%,11.2µM*,7.08µM*,-5.2%
Cc1ccc(-c2nn(-c3ccccc3)cc2CC(=S)N2CCOCC2)cc1,-0.2,-9.9%,19.2%,17.8µM*,?,-8.9%
CCOc1ccccc1N(CC(=O)NCCSCc1ccco1)S(=O)(=O)c1ccccc1,-0.8,-1.7%,22.4µM*,13.5%,1.1%,-8.3%
O=C(NC(=S)NCCCN1CCOCC1)c1ccc(Br)cc1,1.7,2.1%,18.9%[57.1 µM],?,-84.2%,7.3%[57.1 µM]
C[n+]1ccn(CC(=O)c2cccs2)c1,-0.4,-5.6%,2.0%[57.1 µM],10µM*,-6.3%,-5.1%[57.1 µM]
COc1cc(O)c2c(c1)oc(=O)c1c3cc(O)c(O)cc3oc21,-17.2,/,/,12.6µM*!,?,/
O=S(=O)(NCC(c1cccs1)S(=O)(=O)c1ccccc1)c1ccccc1 (stereo not drawn),/,/,0.562µM*,/,/,1.2%[57.1 µM]
